From PubChem BioAssay (NCATS)
Results filed as inconclusive are left out. The source made the active and inactive calls. Unless noted, calls follow the shape of the dose curve; as a rule, active = well fitted curve in the direction sought with a large enough effect; inconclusive = small, poorly fitted or top-dose-only effect, or another doubt; inactive = no such curve, though single readings can be large; an effect the other way counts as inactive or inconclusive.

Legend:
[1] = A High-Content qHTS Against Drug Library for the Identification of Small Molecules that Inhibit DYT1 Early Onset Primary Dystonia-Associated Cell Pathology (AID 1645839; calls by dose curve)
Outline: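 Flp-In T-REx 293 cells with tetracycline-inducible EGFP-delE hTOR1A (WT EGFP-hTOR1A as reference), 800 cells/well; compound added with tetracycline, 48 h at 37 C. Fixed, permeabilized cells imaged; %pathology (punctate TorsinA) primary, cell count counterscreen.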

[2] = Primary qHTS for inhibitors of nuclear receptor binding SET domain protein 2 (NSD2) in an isogenic RCH-ACV NSD2 p.E1099K mutant (9B) (AID 1645876); also: nearly all actives have a fitted effect of over 70% in size
[3] = Primary qHTS for inhibitors of nuclear receptor binding SET domain protein 2 (NSD2) in an RCH-ACV wild type WT cells (2C) (AID 1645877); also: nearly all actives have a fitted effect of over 70% in size
[4] = target: Glutathione peroxidase 1 (Homo sapiens) (UniProt P07203); test: Primary qHTS Assay for Inhibitors of Recombinant Selenoprotein Glutathione Peroxidase 1 (GPX1) (AID 1845191); also: nearly all actives have a fitted effect of over 65% in size
Outline: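 GR-coupled assay: compounds preincubated 30 min at room temperature with GPX1, then reaction started with CHP; final 10 nM GPX1, 1 mM GSH, 0.5 mM CHP, 0.5 mM NADPH, 100 nM GR, 0.01% BSA, pH 7.5 Tris buffer. NADPH fluorescence (340/450 nm) read at 0 and 15 min.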

[5] = target: Cytochrome P450 2C9 (Homo sapiens) (UniProt P11712); test: Cytochrome P450 family 2 subfamily C member 9 (CYP2C9) small molecule antagonists: luciferase biochemical (cell-free) qHTS assay (AID 1645842; active = well fitted curve in the direction sought with a large enough effect in the repeat runs; an effect the other way counts as inactive or inconclusive; also: nearly all actives have a fitted effect of over 55% in size; also: potency is read from the fitted curve at half-maximal effect)
Outline: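 Luminescence, after 20 min with luciferin detection reagent, reflected CYP2C9 turnover during a 1 h NADPH-driven reaction at 37C. Enzyme-substrate mix contained 0.4% bovine serum albumin and was preincubated with compound 10 min at room temperature.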

[6] = target: Cytochrome P450 2D6 (Homo sapiens) (UniProt P10635); test: Cytochrome P450 family 2 subfamily D member 6 (CYP2D6) small molecule antagonists: luciferase biochemical (cell-free) qHTS assay (AID 1645840; active = well fitted curve in the direction sought with a large enough effect in the repeat runs; an effect the other way counts as inactive or inconclusive; also: nearly all actives have a fitted effect of over 55% in size)
Outline: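 P450-Glo luminescent screen: recombinant CYP2D6 enzyme–proluciferin substrate mix preincubated with compound 10 min at room temperature, then NADPH regeneration added for 1 h at room temperature. Detection reagent added for 20 min; luciferin light read as relative luminescence units.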

[7] = Viability counterscreen for antagonist of constitutive androstane receptor (CAR) against the NCATS DSHEA and TCM libraries (AID 1794837);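 also: compound exposure lasted 24 h before viability reading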
Outline: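 Fluorescence from CellTiter-Fluor reports live-cell protease activity in HepG2-CYP2B6-hCAR cells treated for 24 h with substances alongside 48 uM CITCO.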

[8] = Viability counterscreen for agonist of constitutive androstane receptor (CAR) against the NCATS DSHEA and TCM libraries (AID 1794838);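 also: cells exposed to compound for 24 h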
Outline: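 In agonist mode, PK11195 is added at 0.75 uM final to HepG2-CYP2B6-hCAR cells dosed with test substances. Cultures incubate 24 h at 37C before a protease-based fluorogenic viability readout.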

[9] = target: Nuclear receptor subfamily 1 group I member 3 (Homo sapiens) (UniProt Q14994); test: Primary qHTS for agonist of constitutive androstane receptor (CAR) against the NCATS DSHEA and TCM libraries (AID 1794839);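 also: HepG2 cells expressing human CAR with a CYP2B6 reporter plus PK11195 antagonist; luciferase reporter luminescence read with ONE-Glo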
Outline: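 Cells stably carrying hCAR and a CYP2B6 reporter (HepG2 background) are seeded and allowed 5 h to adhere. Substances at multiple concentrations are added alongside 0.75 µM PK11195, and luciferase signal is measured after 24 h.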

[10] = HepG2 viability counterscreen (readout 2: ATP content) against the NCATS DSHEA and TCM libraries (AID 1794840);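 also: HepG2 cells exposed to substances for about 24 h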
Outline: (§1)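 Cytotoxicity was assessed in HepG2 cells plated at 1,000 cells/well and exposed for about 24 hours to a concentration series. Protease activity and ATP content were measured sequentially in each well.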

[11] = HepG2 viability counterscreen (readout 1: protease activity) against the NCATS DSHEA and TCM libraries (AID 1794841);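 also: cells exposed to compounds for about 24 h before the protease read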
Outline: as §1

[12] = NCATS anti-infectives library activity on HEK293 viability as a counter-qHTS vs the C. elegans viability qHTS (AID 1745854);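 also: HEK293 cells exposed to compounds for 24 hr before the viability read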
Outline: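 Cytotoxicity in human HEK293 cells is measured by ATP-dependent CellTiter-Glo luminescence following a 24 hr incubation with titrated library compounds at 37C. Top final concentration is 41.7 uM.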

[13] = target: Cytochrome P450 3A4 (Homo sapiens) (UniProt P08684); test: Cytochrome P450 family 3 subfamily A member 4 (CYP3A4) small molecule antagonists: luciferase qHTS assay (AID 1645841; active = well fitted curve in the direction sought with a large enough effect in the repeat runs; an effect the other way counts as inactive or inconclusive; also: nearly all actives have a fitted effect of over 45% in size)
Outline: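 P450-Glo CYP3A4 enzyme with proluciferin substrate preincubated 10 min with compound at room temperature, then NADPH regeneration 1 h. Luciferin detection reagent added for 20 min; luminescence recorded. Ketoconazole positive control.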

[14] = NCATS anti-infectives library activity on the primary C. elegans qHTS viability assay (AID 1745855; calls by dose curve); settings: C. elegans worm area imaging, day 7; at 41.8 µM (top of the series)
Outline: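 Viability is taken from GFP fluorescence of PE254-GFP-FLuc C. elegans imaged by laser cytometry over 7 days. Ten L1 worms per well grow at 21 °C on TOP10 E. coli capsules with titrated compound; levamisole marks toxicity.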

Measured: Potency

Sequence of Cytochrome P450 2C9 (Homo sapiens) (P11712 whole entry, looked up): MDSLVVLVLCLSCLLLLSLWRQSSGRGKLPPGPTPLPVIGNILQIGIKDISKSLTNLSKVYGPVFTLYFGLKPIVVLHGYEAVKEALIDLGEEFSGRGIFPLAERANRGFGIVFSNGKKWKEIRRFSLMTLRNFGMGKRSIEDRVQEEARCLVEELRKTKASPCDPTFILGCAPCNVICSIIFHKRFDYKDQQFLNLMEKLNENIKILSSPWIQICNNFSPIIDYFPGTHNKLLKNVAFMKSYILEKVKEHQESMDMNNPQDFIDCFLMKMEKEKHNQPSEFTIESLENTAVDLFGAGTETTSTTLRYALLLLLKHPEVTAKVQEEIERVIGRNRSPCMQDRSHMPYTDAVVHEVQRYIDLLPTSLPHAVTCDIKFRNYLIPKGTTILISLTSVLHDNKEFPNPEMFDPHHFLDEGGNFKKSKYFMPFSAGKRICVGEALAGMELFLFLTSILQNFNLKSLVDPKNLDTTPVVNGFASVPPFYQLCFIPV
Sequence of Glutathione peroxidase 1 (Homo sapiens) (P07203 whole entry, looked up): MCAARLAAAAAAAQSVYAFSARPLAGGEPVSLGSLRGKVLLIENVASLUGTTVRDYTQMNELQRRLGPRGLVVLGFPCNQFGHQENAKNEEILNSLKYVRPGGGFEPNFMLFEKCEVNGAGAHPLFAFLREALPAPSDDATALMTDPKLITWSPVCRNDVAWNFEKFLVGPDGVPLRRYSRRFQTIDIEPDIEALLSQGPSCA
Sequence of Cytochrome P450 2D6 (Homo sapiens) (P10635 whole entry, looked up): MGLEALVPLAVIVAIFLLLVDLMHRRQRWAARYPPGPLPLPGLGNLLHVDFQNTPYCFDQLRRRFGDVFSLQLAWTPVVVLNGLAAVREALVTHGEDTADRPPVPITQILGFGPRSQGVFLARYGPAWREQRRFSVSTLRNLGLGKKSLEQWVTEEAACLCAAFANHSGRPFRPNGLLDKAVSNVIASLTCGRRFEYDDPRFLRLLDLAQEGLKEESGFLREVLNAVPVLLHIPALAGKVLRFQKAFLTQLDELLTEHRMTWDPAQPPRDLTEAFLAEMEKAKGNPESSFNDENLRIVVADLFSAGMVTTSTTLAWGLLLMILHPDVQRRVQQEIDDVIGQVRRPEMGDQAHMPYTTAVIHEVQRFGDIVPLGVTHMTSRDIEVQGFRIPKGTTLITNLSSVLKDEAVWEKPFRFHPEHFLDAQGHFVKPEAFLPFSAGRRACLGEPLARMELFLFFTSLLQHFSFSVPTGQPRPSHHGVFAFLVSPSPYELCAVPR
Sequence of Cytochrome P450 3A4 (Homo sapiens) (P08684 whole entry, looked up): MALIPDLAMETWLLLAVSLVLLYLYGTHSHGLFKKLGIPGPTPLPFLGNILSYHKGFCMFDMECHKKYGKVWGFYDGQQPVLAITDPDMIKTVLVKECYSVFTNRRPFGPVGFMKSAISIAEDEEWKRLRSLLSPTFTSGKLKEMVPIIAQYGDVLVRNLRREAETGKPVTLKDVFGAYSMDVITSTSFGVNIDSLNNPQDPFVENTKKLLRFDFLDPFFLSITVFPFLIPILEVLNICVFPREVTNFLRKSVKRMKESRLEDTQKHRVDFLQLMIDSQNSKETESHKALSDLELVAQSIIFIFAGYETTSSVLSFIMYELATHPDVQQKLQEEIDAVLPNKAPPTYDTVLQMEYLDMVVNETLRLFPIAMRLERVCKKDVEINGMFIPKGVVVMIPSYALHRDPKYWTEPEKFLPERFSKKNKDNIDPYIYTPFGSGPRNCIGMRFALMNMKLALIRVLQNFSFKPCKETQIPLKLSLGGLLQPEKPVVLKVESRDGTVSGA
Sequence of Nuclear receptor subfamily 1 group I member 3 (Homo sapiens) (Q14994 whole entry, looked up): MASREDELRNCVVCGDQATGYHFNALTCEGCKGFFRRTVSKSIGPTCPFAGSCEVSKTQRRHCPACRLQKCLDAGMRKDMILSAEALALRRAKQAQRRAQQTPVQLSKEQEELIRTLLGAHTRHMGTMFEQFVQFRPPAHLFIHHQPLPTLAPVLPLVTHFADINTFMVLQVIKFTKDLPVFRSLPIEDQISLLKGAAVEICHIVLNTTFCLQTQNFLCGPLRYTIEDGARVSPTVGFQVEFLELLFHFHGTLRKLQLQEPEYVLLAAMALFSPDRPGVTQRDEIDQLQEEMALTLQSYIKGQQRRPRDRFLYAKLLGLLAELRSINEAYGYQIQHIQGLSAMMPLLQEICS

C1CCN2C[C@@H]3C[C@@H](CN4CCCC[C@@H]34)[C@H]2C1
inactive: [1] | [2] | [3] | [4]

CO[C@@]1(NC(=O)C(C(=O)O)c2ccc(O)cc2)C(=O)N2C(C(=O)O)=C(CSc3nnnn3C)CO[C@@H]21 (some centres not stated)
inactive: [1] | [5] | [2] | [3] | [4]

CC(C)C[C@@H](N)C(=O)O
inactive: [1] | [2] | [3]

Cc1cc(OI)c(C(C)C)cc1-c1cc(C(C)C)c(OI)cc1C
active: [5] 12.3 µM
inactive: [1] | [2] | [3] | [4]

CCCOC(=O)c1ccc(N)cc1
inactive: [6]

CC(C)=CCC[C@@](C)(O)[C@H]1CC=C(C)CC1
inactive: [1] | [2] | [7] | [8] | [9] | [10] | [11]

CC1CC(OC(=O)c2ccccc2O)CC(C)(C)C1 (configuration not stated)
inactive: [1] | [5] | [2] | [3] | [4]

O=C(O)CCCc1ccccc1
inactive: [1] | [5] | [2] | [3] | [12]

NS(=O)(=O)c1cc2c(cc1C(F)(F)F)NCNS2(=O)=O
inactive: [1] | [5] | [2] | [3] | [4]

Cc1c(C(=O)NCCO)[n+](=O)c2ccccc2n1[O-]
inactive: [6] | [13] | [5] | [2] | [3]

O=C(CCBr)N1CCN(C(=O)CCBr)CC1
inactive: [1] | [5] | [2] | [3] | [4]

O=c1[nH]c2cc(C(F)(F)F)c(N3CCOCC3)cc2n(CP(=O)(O)O)c1=O
inactive: [6] | [5]

CCOC(=O)OC(C)OC(=O)[C@@H]1N2C(=O)[C@@H](NC(=O)[C@H](N)c3ccccc3)[C@H]2SC1(C)C (some centres not stated)
inactive: [1] | [5] | [2] | [3] | [4]

CCCCC1(COC(=O)CCC(=O)O)C(=O)N(c2ccccc2)N(c2ccccc2)C1=O
inactive: [1] | [2] | [3] | [4]

Cc1ccsc1/C=C/C1=NCCCN1C
inactive: [1] | [2] | [3] | [4]

COc1ccccc1OCC(O)CO (configuration not stated)
inactive: [1] | [2] | [3] | [4]

CC1(c2ccccc2)OC(C(=O)O)=CC1=O (configuration not stated)
inactive: [6] | [13] | [5]

CC(=O)NCc1c(I)c(NC(C)=O)c(I)c(C(=O)O)c1I
inactive: [1] | [5] | [2] | [3] | [4]

CC(C)=CCC/C(C)=C/CO
inactive: [1] | [2] | [3] | [4]

CCC(C)(CN(C)C)OC(=O)c1ccccc1 (configuration not stated)
inactive: [1] | [2]

Cc1onc(-c2ccccc2)c1-c1ccc(S(N)(=O)=O)cc1
inactive: [1] | [4]

CCOC(=O)[C@H](CCc1ccccc1)N[C@@H](C)C(=O)N1Cc2cc(OC)c(OC)cc2C[C@H]1C(=O)O
inactive: [12] | [14]
